Reference: PubChem BioAssay (NCATS)
Positions of bridges follow the written chain, without caps; N, C: chain ends. Non-standard residues stand in square brackets, D forms with d. Residues, ends and D or L forms follow the SMILES beside them. ξ: configuration not given here. *: point of attachment. Octanoyl(6-Me) = CCC(C)CCCCC(=O)*; ξThr(3R) = C[C@@H](O)C(N)C(=O)O; dDab = NCC[C@@H](N)C(=O)O; Dab = NCC[C@H](N)C(=O)O

Experiment: High-throughput drug toxicity screening in the BPDCN cell line Gen2.2 (AID 1224824)
Conditions: Gen2.2 BPDCN cells; at 45.8 µM (top of the series) unless noted
Excerpt: Blastic plasmacytoid dendritic cell neoplasm (BPDCN) is a rare, aggressive and largely incurable hematologic malignancy originating from plasmacytoid dendritic cells (pDCs). Although an initial response to chemotherapy is common, BPDCN prognosis is extremely poor and most patients relapse with drug-resistant disease leading to a median overall survival of ~1 year after diagnosis. To explore novel potential therapeutic strategies in BPDCN, we performed a high-throughput drug toxicity screening in BPDCN cell liens, using of a library of 1,912 small molecules, enriched for compounds that are either approved or in early stages of development for cancer therapy.
A total of 500 exponentially growing Gen2.2 cells were seeded per well in 5 uL of media (RPMI + Glutamine, without phenol red plus10% FBS and 1X Pen/Strep) into 1536-well solid white high base tissue culture treated Greiner One Bio Plates (789173-F), using a multidrop combi dispenser and a small sterile cassette. Compounds and controls totaling 23nL per well (negative control DMSO and positive control 9.2 uM Bortezomib-final) were immediately added to the plates using a 1536 head pin tool from Kalypsys. The plates were then covered with stainless steel gasket lids from Kalypsys and incubated for 48 hours at 37C under 95% relative humidity with 5% CO2. After 48 hours, the plates were removed and allowed to reach room temperature before 3 uL of Cell Titer Glo reagent (Promega) were added using an Aurora Flying Reagent Dispenser Bioraptor. The plates were then spun at 1000 rpms to remove bubbles and incubated for 15 minutes at room temperature before reading on a ViewLux using a luminescent filter with a 10 second exposure. The relative luciferase units were used to calculated percent activity using DMSO as 100% and Bortezomib as 0%.

| SMILES | cell viability, % of control (lower = more cytotoxic) |
| --- | --- |
| C[C@@H]1C(=O)O[C@H]2CC34[C@H]5C[C@@H](C(C)(C)C)C36[C@H](OC(=O)[C@@H]6O)O[C@@]4(C(=O)O5)[C@]21O (stereo not given in full) | 129% |
| CCC(C)CCCCC(=O)N[C@@H](CCN)C(=O)NC(C(=O)N[C@H](CCN)C(=O)N[C@@H]1CCNC(=O)C([C@@H](C)O)NC(=O)[C@@H](CCN)NC(=O)[C@@H](CCN)NC(=O)[C@@H](CC(C)C)NC(=O)[C@H](Cc2ccccc2)NC(=O)[C@H](CCN)NC1=O)[C@@H](C)O (stereo partly drawn) ({Octanoyl(6-Me)}-[Dab][ξThr(3R)][dDab][dDab][Dab]F[dL][dDab][dDab][ξThr(3R)]; lactam 4-C) | 172% |
| CC1=C(C(=O)Nc2cc3cn[nH]c3cc2F)C(c2ccc(Cl)cc2F)N=C(c2ccnc(Cl)c2)N1 (stereo not given) | 4.15% |
| O=c1ccn([C@@H]2O[C@H](CO)[C@H](O)[C@@H]2F)c(=O)[nH]1 | 191% |
| CCOC(=O)N1CCN([N+]([O-])=NOc2ccc([N+](=O)[O-])cc2C#N)CC1 | 17.2% |
| Nc1ncn([C@@H]2O[C@H](CO)[C@@H](O)[C@@H]2O)c(=O)n1 | 15.6% |
| CC[C@@]1([C@@H]2O[C@@H]([C@H]3O[C@@](O)(CO)[C@H](C)C[C@H]3C)C[C@H]2C)CC[C@H]([C@]2(C)CC[C@]3(C[C@H](O)[C@@H](C)[C@@H]([C@@H](C)[C@@H](OC)[C@H](C)C(=O)O)O3)O2)O1 | 27.8% [at 23.2 µM] |
| O=C1c2cccc(O)c2C(=O)c2c(O)cc(CO)cc21 | 161% |
| Nc1nc(=O)n([C@H]2CSC(CO)O2)cc1F (stereo not given in full) | 249% |
| CC(C)(C)[N+]([O-])=Cc1ccc(S(=O)(=O)O)cc1S(=O)(=O)O | 133% |
| O=C1NC(=O)C(=Cc2ccc3nccc(-c4ccncc4)c3c2)S1 | 3.73% |
| CC(C=CC1=C(C)CCCC1(C)C)=CC=CC(C)=CC(=O)Nc1ccc(O)cc1 | 5.64% [at 92.2 µM] |
| C=Cc1c(C)c2cc3nc(cc4[nH]c(cc5nc(cc1[nH]2)C(C)=C5CCC(=O)O)c(CCC(=O)OC)c4C)[C@@]1(C)C3=CC=C(C(=O)OC)[C@H]1C(=O)OC | 5.48% |
| CCCCCN=C(N)NN=Cc1c[nH]c2ccc(OC)cc12 | 38.7% |
| CC(C(C)N1CC(=O)NC(=O)C1)N1CC(=O)NC(=O)C1 (stereo not given) | 158% |
| COc1cc(C=CC(=O)CC(=O)C=Cc2ccc(O)c(OC)c2)ccc1O | 5.74% [at 92.2 µM] |
| CC(C)Oc1ccc(C(=O)N[C@H](CNC(=O)CN(C)C)Cc2ccc(-c3cn4cccc([C@H](C)O)c4n3)cc2)cc1Cl | 61.2% |
| COC[C@H](NC(=O)c1cnc(C)s1)C(=O)N[C@@H](COC)C(=O)N[C@@H](Cc1ccccc1)C(=O)[C@@]1(C)CO1 | 0.973% |
| C[C@H](NC(=O)Cc1cc(F)cc(F)c1)C(=O)N[C@H](C(=O)OC(C)(C)C)c1ccccc1 | 89% |
| COc1cc(OC)c(NC(=O)Nc2cc(C)on2)cc1Cl | 187% |

| SMILES | cell viability, % of control (lower = more cytotoxic) |
| --- | --- |
| N[C@H]1CN(c2c(F)cc3c(=O)c(C(=O)O)cn(C4C[C@@H]4F)c3c2Cl)CC12CC2 (stereo not given in full) | 92.2% |
| CC(C)(O)CC[C@@H](O)[C@](C)(O)[C@H]1CC[C@@]2(O)C3=CC(=O)[C@@H]4C[C@@H](O)[C@@H](O)C[C@]4(C)[C@@H]3CC[C@]12C | 104% |
| CCOC(=O)[C@H](CCc1ccccc1)N[C@@H](C)C(=O)N1[C@@H](C(=O)O)C[C@H]2CCC[C@@H]21 | 7.77% |
| COc1ccc([C@@H]2CNC(=O)C2)cc1OC1CCCC1 | 107% |
| C=C(C)[C@@H]1CC[C@]2(C)CC[C@]3(C)[C@H](CC[C@@H]4[C@@]5(C)CC[C@H](O)C(C)(C)[C@H]5CC[C@]43C)[C@@H]12 | 162% |
| C[C@H](NCc1ccc2c(c1)nc(NC(=O)c1ccc(-c3cn[nH]c3)s1)n2CCc1ccccc1)C(C)(C)C | 9.44% |
| C[N+]1(C)[C@@H]2C[C@@H](OC(=O)C(O)(c3cccs3)c3cccs3)C[C@H]1[C@@H]1O[C@@H]12 | 87.6% |
| CC(=O)[C@]1(O)Cc2c(O)c3c(c(O)c2[C@@H](O[C@H]2C[C@H](N)[C@@H](O)[C@H](C)O2)C1)C(=O)c1ccccc1C3=O | 6.08% |
| COC(=O)[C@@H]1CC2=CC(=O)CC[C@]2(C)[C@@]23O[C@@H]2C[C@@]2(C)[C@H](CC[C@@]24CCC(=O)O4)[C@@H]13 | 132% |
| COc1cc(O)c2c(c1)C1OC1C[C@H](O)[C@H](O)C(=O)C=CC[C@H](C)OC2=O (stereo not given in full) | 3.33% |
| NC(=O)Nc1cc(-c2ccc(CN3CCOCC3)cc2)sc1C(N)=O | 26.1% |
| CCOC(=O)C=C[C@H](C[C@@H]1CCNC1=O)NC(=O)[C@@H](CC(=O)[C@@H](NC(=O)c1cc(C)on1)C(C)C)Cc1ccc(F)cc1 | 74.1% |
| Cc1onc(-c2ccccc2)c1C(=O)N[C@@H]1C(=O)N2[C@@H](C(=O)O)C(C)(C)S[C@@H]12 | 73.2% |
| O=C(NCc1ccccc1)[C@H](Cc1ccccc1)NC(=O)[C@@H]1O[C@@H]1C(=O)NCCc1ccc(O)cc1 | 49% |
| CON=C(C(=O)N[C@@H]1C(=O)N2C(C(=O)O)=C(CSC(=O)c3ccco3)CS[C@H]12)c1csc(N)n1 | 7.56% |
| COc1cccc2c1C(=O)c1c(O)c3c(c(O)c1C2=O)C[C@@](O)(C(C)=O)C[C@H]3O[C@H]1C[C@H](N)[C@H](O)[C@H](C)O1 | 3.75% |
| COc1cc(N2CCC(C(N)=O)CC2)ccc1Nc1nc(N)c(Cl)c(Nc2ccccc2S(=O)(=O)C(C)C)n1 | 147% |
| O=C(CN1C(=O)C2(CCCC2)NC[C@H]1c1cc(F)cc(F)c1)Nc1ccc2c(c1)C[C@@]1(C2)C(=O)Nc2ncccc21 | 124% |
| CC(Oc1ccc(O)cc1)(P(=O)(O)O)P(=O)(O)O | 123% |
| Cc1[nH]c(C=C2C(=O)Nc3ccccc32)c(C)c1CCC(=O)O | 12.9% |
